From PubChem BioAssay (NCI)
This is part of a sample that, as a whole, favours compounds with a hit. Of some 83,000 tested, about 20% had one in any assay.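 Single-concentration screen, 48 h exposure, 96-well plates. Endpoint: percent growth. Below 10 = active.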 Values without a mark were called inactive. The source made the active and inactive calls.

tested on: CCRF-CEM leukemia; experiment: NCI-60 one-dose screen, 48 h (100 = growth as untreated, 0 = no growth, -100 = all killed); settings: 10 µM unless noted

Row | SMILES | growth
1 | NC1=CC(=O)C(=O)c2ccccc21 | 93%
2 | NC(CC(=O)O)C(=O)OCc1ccccc1 (stereo unspecified) | 108%
3 | Cc1ccn2c(-c3csc(Nc4cccc(O)c4)n3)c(C)nc2c1 | 23.7%
4 | COc1ccc(C(=O)c2sc3nc(-c4ccccc4OC)ccc3c2N)cc1OC | 26.5%
5 | Cc1nn(-c2nc3ccccc3[nH]2)c2c1C(c1ccc3c(c1)OCO3)CC(=O)N2 (stereo unspecified) | 12.1%
6 | COc1cnc2c(c1)C(=O)c1c-2n(CCCN2CCCC2)c(=O)c2cc([N+](=O)[O-])ccc12 | -16.1% (active)
7 | Cc1cc(Nc2nc(N3CCOCC3)nc3ccccc23)n[nH]1 | 65.6%
8 | O=c1c(/C=C/c2ccco2)nnc(SCCN2CCOCC2)n1/N=C/c1ccc([N+](=O)[O-])cc1 | -20.4% (active)
9 | Nc1nc2ccc(-c3nc4ccc5[nH]ncc5c4c4c3CCC4)cc2s1 | 17.3%
10 | COc1ccc(C(=O)c2sc3nc4c(cc3c2N)CCCC4)cc1OC | 28.9%
11 | O=C1Nc2c(ccc(Cl)c2Cl)/C1=C/c1cc(Br)c(O)c(Br)c1 | 69%
12 | Cn1c2c(Cl)c(Cl)ccc2c2ccn3c(=O)c4ccccc4nc3c21 | 80.8%
13 | C/C(=C(/c1ccc(O)cc1)c1ccc(Cl)cc1)c1ccccc1 | -61.2% (active)
14 | Oc1ccc2c(=S)cc(-c3ccc(Br)cc3)oc2c1O | 5.37% (active)
15 | COc1cccc(-n2cc(-c3nc(Nc4cc(C)[nH]n4)c4ccccc4n3)nn2)c1 | 32.6%
16 | O=C([C@@H](COCc1ccccc1)N1C(=O)[C@@H](N2C(=O)OC[C@@H]2c2ccccc2)[C@H]1/C=C/c1ccccc1)N1CCC(CCN2CCCCC2)CC1 | 95.4%
17 | COc1ccc(-c2cc(/C=C3\C(=O)Nc4ccc(Cl)cc43)[nH]n2)cc1 | 35.5%
18 | CNC(=S)N/N=C/CSC/C=N/NC(=S)NC | 20.4%
19 | CCCCCCCCOC(=O)CC[C@@H](C)[C@H]1CC[C@H]2[C@@H]3[C@H](OC(=O)CCN)C[C@@H]4C[C@H](OC(=O)CCN)CC[C@]4(C)[C@H]3C[C@H](OC(=O)CCN)[C@]12C | -37.5% (active)

Row | SMILES | growth
20 | O=C1C=CC(=O)N1c1ccc(Cc2ccc(N3C(=O)C=CC3=O)cc2)cc1 | 89.5%
21 | N#CC1=C(N)Oc2c(ccc3ccccc23)C1c1cccs1 (stereo unspecified) | 5.17% (active)
22 | Cc1cc(Nc2nc(N3CCNCC3)nc3ccccc23)n[nH]1 | 108%
23 | COc1cc(/C=N/N(C)C)ccc1O | 94.5%
24 | CCN(CC)CC(O)CNc1c2ccc([N+](=O)[O-])cc2nc2cc(OC)c(OC)cc12 (stereo unspecified) | 9.53% (active)
25 | O=C1Nc2ccc(Br)cc2C12CC(c1ccccc1)=NN2 (stereo unspecified) | 32.3%
26 | O=C1C=CC(=O)c2c1nc1n2CCCC1 | 58.8%
27 | Cc1cc(=O)oc2cc(Oc3nc(-c4cccs4)cn4c(-c5cccs5)cnc34)ccc12 | 94.6%
28 | COc1ccc(-c2nc(Nc3cc(C)[nH]n3)c3ccccc3n2)cc1 | 49.3%
29 | O=C1Nc2ccccc2/C1=C/C(=N/c1nnc(-c2ccc(Cl)cc2)s1)c1ccccc1 | -42.7% (active)
30 | Nc1cc2nc3ccccc3sc-2cc1=O | 18.4%
31 | Cc1csc2ccc(Cl)cc12 | 108%
32 | Cc1ccc(NC(=O)c2sc3nc4c(cc3c2N)C(=O)CCC4)cc1C | 13.6%
33 | Cc1ccc2c(c1)n([O-])c1cc(Cl)ccc1[n+]2=O | 34.9%
34 | CC(C)[C@@H]1CC[C@]2(C(=O)NCCCCN=C(N)N)CC[C@]3(C)[C@H](CC[C@@H]4[C@@]5(C)CCC(=O)C(C)(C)[C@@H]5CC[C@]43C)[C@@H]12 | 37.6%
35 | COC1C/C(=N\O)C2OC(c3ccccc3)OCC2O1 (stereo unspecified) | 96.1%
36 | COc1cc(-c2c3sc(=O)[nH]c3nc3c2c(=O)[nH]n3C(C)C)cc2c1OCO2 | 125%
37 | CCOC(=O)C(C#N)C1CCCCC1 (stereo unspecified) | 87.2%
38 | Cc1cc(Nc2nc(-c3cccnc3)nc3ccccc23)n[nH]1 | 57.3%

tested on: MOLT-4 leukemia; experiment: as above; settings: 10 µM unless noted

Row | SMILES | growth
39 | NC1=CC(=O)C(=O)c2ccccc21 | 74.1%
40 | NC(CC(=O)O)C(=O)OCc1ccccc1 (stereo unspecified) | 103%
41 | Cc1ccn2c(-c3csc(Nc4cccc(O)c4)n3)c(C)nc2c1 | -7.6% (active)
42 | COc1ccc(C(=O)c2sc3nc(-c4ccccc4OC)ccc3c2N)cc1OC | -45% (active)
43 | Cc1nn(-c2nc3ccccc3[nH]2)c2c1C(c1ccc3c(c1)OCO3)CC(=O)N2 (stereo unspecified) | -48.5% (active)
44 | COc1cnc2c(c1)C(=O)c1c-2n(CCCN2CCCC2)c(=O)c2cc([N+](=O)[O-])ccc12 | 1.49% (active)
45 | Cc1cc(Nc2nc(N3CCOCC3)nc3ccccc23)n[nH]1 | 58.4%
46 | O=c1c(/C=C/c2ccco2)nnc(SCCN2CCOCC2)n1/N=C/c1ccc([N+](=O)[O-])cc1 | 81.2%
47 | Nc1nc2ccc(-c3nc4ccc5[nH]ncc5c4c4c3CCC4)cc2s1 | 18.5%
48 | COc1ccc(C(=O)c2sc3nc4c(cc3c2N)CCCC4)cc1OC | 6.5% (active)
49 | O=C1Nc2c(ccc(Cl)c2Cl)/C1=C/c1cc(Br)c(O)c(Br)c1 | 63.8%
50 | Cn1c2c(Cl)c(Cl)ccc2c2ccn3c(=O)c4ccccc4nc3c21 | 94.7%
51 | C/C(=C(/c1ccc(O)cc1)c1ccc(Cl)cc1)c1ccccc1 | -29.5% (active)
52 | Oc1ccc2c(=S)cc(-c3ccc(Br)cc3)oc2c1O | 7.88% (active)
53 | COc1cccc(-n2cc(-c3nc(Nc4cc(C)[nH]n4)c4ccccc4n3)nn2)c1 | 11%
54 | O=C([C@@H](COCc1ccccc1)N1C(=O)[C@@H](N2C(=O)OC[C@@H]2c2ccccc2)[C@H]1/C=C/c1ccccc1)N1CCC(CCN2CCCCC2)CC1 | 62.8%
55 | COc1ccc(-c2cc(/C=C3\C(=O)Nc4ccc(Cl)cc43)[nH]n2)cc1 | 25.1%
56 | CNC(=S)N/N=C/CSC/C=N/NC(=S)NC | 48.7%
57 | CCCCCCCCOC(=O)CC[C@@H](C)[C@H]1CC[C@H]2[C@@H]3[C@H](OC(=O)CCN)C[C@@H]4C[C@H](OC(=O)CCN)CC[C@]4(C)[C@H]3C[C@H](OC(=O)CCN)[C@]12C | 26.1%

Row | SMILES | growth
58 | O=C1C=CC(=O)N1c1ccc(Cc2ccc(N3C(=O)C=CC3=O)cc2)cc1 | 21.8%
59 | N#CC1=C(N)Oc2c(ccc3ccccc23)C1c1cccs1 (stereo unspecified) | 1.98% (active)
60 | Cc1cc(Nc2nc(N3CCNCC3)nc3ccccc23)n[nH]1 | 101%
61 | COc1cc(/C=N/N(C)C)ccc1O | 89.7%
62 | CCN(CC)CC(O)CNc1c2ccc([N+](=O)[O-])cc2nc2cc(OC)c(OC)cc12 (stereo unspecified) | -9.91% (active)
63 | O=C1Nc2ccc(Br)cc2C12CC(c1ccccc1)=NN2 (stereo unspecified) | 36.3%
64 | O=C1C=CC(=O)c2c1nc1n2CCCC1 | 90.3%
65 | Cc1cc(=O)oc2cc(Oc3nc(-c4cccs4)cn4c(-c5cccs5)cnc34)ccc12 | 78.7%
66 | COc1ccc(-c2nc(Nc3cc(C)[nH]n3)c3ccccc3n2)cc1 | 69.8%
67 | O=C1Nc2ccccc2/C1=C/C(=N/c1nnc(-c2ccc(Cl)cc2)s1)c1ccccc1 | -26.4% (active)
68 | Nc1cc2nc3ccccc3sc-2cc1=O | 61.4%
69 | Cc1csc2ccc(Cl)cc12 | 112%
70 | Cc1ccc(NC(=O)c2sc3nc4c(cc3c2N)C(=O)CCC4)cc1C | 27.6%
71 | Cc1ccc2c(c1)n([O-])c1cc(Cl)ccc1[n+]2=O | -9.08% (active)
72 | CC(C)[C@@H]1CC[C@]2(C(=O)NCCCCN=C(N)N)CC[C@]3(C)[C@H](CC[C@@H]4[C@@]5(C)CCC(=O)C(C)(C)[C@@H]5CC[C@]43C)[C@@H]12 | 38.6%
73 | COC1C/C(=N\O)C2OC(c3ccccc3)OCC2O1 (stereo unspecified) | 97.6%
74 | COc1cc(-c2c3sc(=O)[nH]c3nc3c2c(=O)[nH]n3C(C)C)cc2c1OCO2 | 104%
75 | CCOC(=O)C(C#N)C1CCCCC1 (stereo unspecified) | 79.3%
76 | Cc1cc(Nc2nc(-c3cccnc3)nc3ccccc23)n[nH]1 | 89.5%
